Bioassay records (PubChem)
Rows were chosen to be rich in hits. Some 2.7% of all compounds tested hit in one or more screens of this group.
Nrf2 block: Nrf2 qHTS screen for inhibitors; AID 504444, 2011; Potency, µM (series often up to 46 µM), without a hit: at the top dose activity change, negative = inhibition, usual class: inhibitors; A549 ARE-Fluc reporter, luciferase luminescence, 18-24 h; actives 2.1% (n = 360,000); also: potency is read from the fitted curve at half-maximal effect; % is scaled to controls: 0 for no effect and ±100 for the full control effect; nearly all actives have a fitted effect of over 60% in size
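Two sequential reads on A549 ARE_Fluc cells exposed to compound for 18-24 h: a CellTiter-Fluor fluorescence read for viability, then a luciferase luminescence read for Nrf2/ARE activity.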
A549 viability: Nrf2 qHTS screen for inhibitors: counterscreen for cytotoxicity; A549 ARE-Fluc cells, CellTiter-Fluor viability, 18-24 h; Potency, µM (top dose mostly 46 µM), for the others: at the top dose activity change, negative = cytotoxicity, hits mostly inhibitors; actives 0.16% (n = 390,000); also: potency is read from the fitted curve at half-maximal effect; % is scaled to controls: 0 for no effect and ±100 for the full control effect
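A549 ARE-Fluc cells in 5% FBS OPTI-MEM, 5000 cells/well, rested 2 h then exposed to compounds in concentration-response for 18-24 h at 37 °C. Viability by CellTiter-Fluor fluorescence (Ex 405/Em 525) after 30 min; luciferase luminescence (BugLite, 15 min, RT) read afterwards.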
ALOX12 inh: Primary qHTS assay for inhibitors of human arachidonate 12S-lipoxygenase (ALOX12): Round 2; actives 1.1% (n = 580,000); Polyunsaturated fatty acid lipoxygenase ALOX12 (Homo sapiens), P18054; Potency, µM (highest dose often 108 µM), for the others: at the top dose activity change, negative = inhibition, actives largely listed as inhibitors; purified 12hLO, xylenol orange hydroperoxide absorbance; also: potency is read from the fitted curve at half-maximal effect; % is scaled to controls: 0 for no effect and ±100 for the full control effect
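Purified human 12hLO (150 nM final) in 25 mM Hepes, 0.01% Triton X-100, pH 7.0 was preincubated 15 min at room temperature with compound. Then 40 uM arachidonic acid was added, 30 min. Hydroperoxide was read by Fe-XO absorbance ratio 573/405 nm.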
Nrf2 activator: qHTS of Nrf2 Activators. AREc32 ARE-luciferase reporter (MCF7-derived line), luminescence, 24 h. Potency, µM (doses to about 46.1 µM), inactives show top-dose activation, hits mostly activators. actives 0.31% (n = 410,000); also: potency is read from the fitted curve at half-maximal effect; % of control where 0% means no effect; nearly all actives have a fitted effect of over 65% in size
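ARE activation measured as luciferase luminescence (Steady-Glo, 30 min RT) in AREc32_Fluc cells after 24 hr compound exposure at 37 deg C, 5% CO2; cells seeded overnight at 1000/well in OPTI-MEM, 5% FBS.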
ERG-DNA inh: qHTS for Small Molecule Inhibitors of the ERG Ets/DNA interaction; Transcriptional regulator ERG (Homo sapiens), P11308; fluorescence polarization, His-ERG Ets domain / labelled DNA; Potency, µM (series often up to 76.9 µM), without a hit: at the top dose FP activity, negative = inhibition, most hits filed as inhibitors; actives 0.028% (n = 370,000); active = well fitted inhibition curve with a large enough effect in the polarisation, with a control signal flat; inconclusive = small, poorly fitted or top-dose-only effect, or effect the other way, or a change in a side signal; inactive = no such curve, though single readings can be large or run the other way; the % refers to the polarisation;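 also: polarization taken with two DNA probes labelled with fluorescein and Texas red; potency is read from the fitted curve at half-maximal effect; % of control where 0% means no effect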
Target sequence (P11308 whole entry, looked up, the tested form may be a part): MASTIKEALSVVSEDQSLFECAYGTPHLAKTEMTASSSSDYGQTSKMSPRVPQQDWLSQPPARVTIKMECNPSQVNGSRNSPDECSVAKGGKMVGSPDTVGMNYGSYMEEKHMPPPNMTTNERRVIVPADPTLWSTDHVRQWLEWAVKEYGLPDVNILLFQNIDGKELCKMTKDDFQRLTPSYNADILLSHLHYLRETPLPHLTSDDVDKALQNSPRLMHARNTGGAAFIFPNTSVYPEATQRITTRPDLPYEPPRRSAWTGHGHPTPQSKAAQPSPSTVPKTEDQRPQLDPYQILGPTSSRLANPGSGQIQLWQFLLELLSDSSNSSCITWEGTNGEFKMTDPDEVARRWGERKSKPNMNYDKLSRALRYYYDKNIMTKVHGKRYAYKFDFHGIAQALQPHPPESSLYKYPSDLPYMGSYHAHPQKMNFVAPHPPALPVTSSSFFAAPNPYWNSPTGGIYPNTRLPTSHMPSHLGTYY
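His-tagged ERG Ets domain (1 uM in the protein solution; 300mM KCl, 50mM Tris-HCl, 1mM EDTA, 1mM DTT, pH 7.5) received compound, then a probe mix of 5 nM fluorescein-DNA and 100nM Texas-615-DNA. Fluorescence polarization was read for both dyes.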
LDHA block: qHTS assay for inhibitors of human lactate dehydrogenase; activity change, % (values are at about 110 or 230 µM); L-lactate dehydrogenase A chain (Homo sapiens), P00338; actives 0.15% (n = 480,000); purified LDHA, NADH/diaphorase-resazurin fluorescence; hits give low values; AID 1347041, 2019; in the data active = activity change below about -30%; inconclusive = mostly about -25% to -30%;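 also: plate controls were DMSO wells for no effect and wells without enzyme for full effect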
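LDH5 2 nM; NADH 0.06 mM, pyruvate 0.2 mM; 200 mM Tris pH 7.4, EDTA, Tween-20; 5 min RT. Detection: diaphorase 0.133 mg/mL + resazurin 37 µM, fluorescence ex540/em590 at 0 and 20 min; normalized to enzyme-free and DMSO wells.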
An asterisk follows results filed as active; [ ] = remark or other dose. Unless noted, calls follow the shape of the dose curve; as a rule, active = well fitted curve in the direction sought with a large enough effect; inconclusive = small, poorly fitted or top-dose-only effect, or another doubt; inactive = no such curve, though single readings can be large; an effect the other way counts as inactive or inconclusive.

What do the screens show for `Nc1cccc2[nH]ncc12`?
ALOX12 inh: -5%; LDHA block: 34

What do the screens show for `Cc1ccc(NC2Nc3cc(C)nn3S2)c(C)c1` (stereo not given)?
Nrf2 block: inconclusive; A549 viability: -4%; ALOX12 inh: 40µM*; Nrf2 activator: 4%; ERG-DNA inh: 3%; LDHA block: -3

How did COc1cc2cnc(-c3ccsc3)cc2cc1OC do in these assays?
Nrf2 block: 4%; A549 viability: 9%; ALOX12 inh: -24%; Nrf2 activator: 4.5µM*; ERG-DNA inh: -27%; LDHA block: -2

What do the screens show for `Fc1ccc(CN2CCN(c3ncnc4scc(-c5ccccc5)c34)CC2)cc1`?
Nrf2 block: 23µM*; A549 viability: -3%; ALOX12 inh: 2%; Nrf2 activator: 0%; ERG-DNA inh: -2%; LDHA block: 1

How did COc1cc(C(=O)Nc2ccc3oc(-c4ccccc4F)cc(=O)c3c2)cc(OC)c1OC do in these assays?
ALOX12 inh: -103%; LDHA block: 8

Results for N#Cc1ccc2sn(-c3ccccc3)c(=O)c2c1 ?
ALOX12 inh: 0.35µM*; Nrf2 activator: 10%; LDHA block: -11

How did O=C(NC1CC1)c1sc2cc([N+](=O)[O-])ccc2c1Cl do in these assays?
Nrf2 block: 16%; A549 viability: -7%; ALOX12 inh: 1%; Nrf2 activator: 4%; ERG-DNA inh: -8%; LDHA block: -3

Results for CC(C)(C)C(=O)Nc1ccc(-c2csc(NCc3ccco3)n2)cc1 ?
ALOX12 inh: inconclusive; LDHA block: -1

What do the screens show for `COc1ccc(-c2nnc3ccc(SCC(=O)N4CCN(c5ccccc5)CC4)nn23)cc1`?
Nrf2 block: -4%; A549 viability: -14%; ALOX12 inh: 32µM*; Nrf2 activator: 0%; ERG-DNA inh: 4%; LDHA block: -1

Results for CN(C(=O)c1ccc(F)cc1)C1CCCCC1 ?
ALOX12 inh: 19%; LDHA block: -10

How did CCn1nc([N+](=O)[O-])c(C(C#N)c2nc3cc(C(F)(F)F)ccc3s2)c(Cl)c1=O (stereo not given) do in these assays?
Nrf2 block: 8.2µM*; A549 viability: inconclusive; ALOX12 inh: inconclusive; Nrf2 activator: -3%; ERG-DNA inh: 1%; LDHA block: 8

What do the screens show for `COc1ccccc1Nc1nn2c(=O)c3ccc(C(=O)NCCc4ccccc4)cc3nc2s1`?
Nrf2 block: 18µM*; A549 viability: 8.2µM*; ALOX12 inh: inconclusive; Nrf2 activator: 3%; ERG-DNA inh: 1%; LDHA block: -8

How did COc1cccc(/C(O)=C2\C(=O)C(=O)N(c3ccccn3)C2c2cccc(Br)c2)c1 (stereo not given) do in these assays?
ALOX12 inh: 35µM*; LDHA block: 9

Results for c1cc(CNC2CC2)ccn1 ?
ALOX12 inh: -5%; LDHA block: 0

Results for O=C1NC(c2ccccc2)=C(c2nc3ccccc3s2)C(c2ccc(F)cc2)N1 (stereo not given) ?
Nrf2 block: 16µM*; A549 viability: inconclusive; ALOX12 inh: inconclusive; Nrf2 activator: 3%; ERG-DNA inh: -1%; LDHA block: 4

How did COc1ccc(C(CC(=O)Nc2cccc(-c3ccno3)c2)n2cccc2)cc1 (stereo not given) do in these assays?
ALOX12 inh: inconclusive; LDHA block: 2

Results for CCn1c(SCC(=O)N/N=C/C=C\c2ccco2)nc2ccccc21 ?
Nrf2 block: inconclusive; A549 viability: 0%; ALOX12 inh: inconclusive; Nrf2 activator: 3.5µM*; ERG-DNA inh: 16%; LDHA block: 7

How did Cc1nn(C)c(C)c1CN(C)C(=O)CCCC(=O)O do in these assays?
Nrf2 block: 21%; A549 viability: 5%; ALOX12 inh: 18µM*; Nrf2 activator: -2%; ERG-DNA inh: 4%; LDHA block: 2

How did COC(=O)c1ccc2c(c1)C(C)(C)C(/C=C/c1ccc(OC)c(OC)c1OC)=[N+]2C do in these assays?
Nrf2 block: 16µM*; A549 viability: inconclusive; ALOX12 inh: 2.5µM*; Nrf2 activator: -3%; ERG-DNA inh: inconclusive; LDHA block: -8

What do the screens show for `CCOC(=O)c1cc(OC(C)C(=O)NC(C)c2ccccc2)cc(C(=O)OCC)c1` (stereo not given)?
ALOX12 inh: -1%; LDHA block: 1

How did CCCCCCCCCCCCCCCC[N+](C)(C)CCN(Cc1ccc(OC)cc1)c1ncccn1 do in these assays?
Nrf2 block: 21µM*; A549 viability: inconclusive; ALOX12 inh: inconclusive; Nrf2 activator: -3%; ERG-DNA inh: -7%; LDHA block: 4

How did CC1(C)CCC[C@]2(C)[C@H]3CCO[C@]3(C)CC[C@@H]12 do in these assays?
ALOX12 inh: 9%[176 µM]

How did CCCSc1oc(-c2ccco2)nc1S(=O)(=O)c1ccc(C)cc1 do in these assays?
Nrf2 block: 2%; A549 viability: 26%; ALOX12 inh: inconclusive; Nrf2 activator: 0%; ERG-DNA inh: 13%; LDHA block: -8

Results for COc1ccc(C(C)=O)cc1CC(=O)OCc1ccc(C#N)cc1 ?
ALOX12 inh: -27%; LDHA block: 7

What do the screens show for `CCOc1cccc(-c2c(C(=O)N/N=C/c3sccc3C)nnn2-c2nonc2N)c1`?
Nrf2 block: 16µM*; A549 viability: -27%; ALOX12 inh: 0%; Nrf2 activator: -2%; ERG-DNA inh: -8%; LDHA block: -1

What do the screens show for `O=C(NC(=S)Nc1ccccn1)c1ccc(-c2ccccc2)cc1`?
Nrf2 block: inconclusive; A549 viability: 5%; ALOX12 inh: 32µM*; Nrf2 activator: 0%; ERG-DNA inh: 3%; LDHA block: -10
